“And” between values parts separate entries of the source, which are not always exact repeats. Identical values can stand only once. This is part of a sample that, as a whole, favours compounds with a hit. Of some 83,000 tested, about 20% had one in any assay.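 Growth was measured after 48 h exposure to one concentration of compound in 96-well plates. Values under 10 count as active.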 The source made the active and inactive calls.
Legend:
Assay in all cases: NCI-60 one-dose screen, 48 h (100 = growth as untreated, 0 = no growth, -100 = all killed)
Details in all cases: 10 µM
NCI-H226 lung = tested on: NCI-H226 lung
NCI-H322M lung = tested on: NCI-H322M lung
HOP-62 NSCLC = tested on: HOP-62 NSCLC
NCI-H460 lung = tested on: NCI-H460 lung
HOP-92 NSCLC = tested on: HOP-92 NSCLC
NCI-H522 lung = tested on: NCI-H522 lung
A549/ATCC NSCLC = tested on: A549/ATCC NSCLC
786-0 renal = tested on: 786-0 renal
COLO 205 colon = tested on: COLO 205 colon
DU-145 prostate = tested on: DU-145 prostate
K-562 leukemia = tested on: K-562 leukemia
MALME-3M melanoma = tested on: MALME-3M melanoma
MDA-MB-231 breast = tested on: MDA-MB-231 breast
RXF 393 renal = tested on: RXF 393 renal
SF-268 CNS = tested on: SF-268 CNS
SF-295 CNS = tested on: SF-295 CNS
SF-539 CNS = tested on: SF-539 CNS
UACC-257 melanoma = tested on: UACC-257 melanoma
M14 melanoma = tested on: M14 melanoma
NCI-H23 lung = tested on: NCI-H23 lung

Measured: growth

O=[N+]([O-])c1ccc(N(CCO)CCO)c2c1no[n+]2[O-]
inactive: UACC-257 melanoma 12.1%
active: NCI-H226 lung 0.462% | NCI-H322M lung -16% | HOP-62 NSCLC -34.1% | NCI-H460 lung -26.2% | HOP-92 NSCLC -35.5% | NCI-H522 lung -62% | A549/ATCC NSCLC 4% | 786-0 renal -31.5% | COLO 205 colon -93.3% | DU-145 prostate -44.5% | K-562 leukemia -55.9% | MALME-3M melanoma -38.2% | MDA-MB-231 breast -12% | RXF 393 renal -21.4% | SF-268 CNS -17.6% | SF-295 CNS -23.2% | SF-539 CNS -59.8% | M14 melanoma -32.4%

[Cl][Hg][c]1ccc2ccccc2c1
active: NCI-H23 lung -67.1% | NCI-H226 lung -20.6% | NCI-H322M lung -53.1% | HOP-62 NSCLC -79.9% | NCI-H460 lung -4.3% | NCI-H522 lung -95.1% | 786-0 renal -92.2% | DU-145 prostate -22.1% | K-562 leukemia -13.1% | MDA-MB-231 breast -69.6% | RXF 393 renal -97% | SF-268 CNS -70.4% | SF-539 CNS -13.7% | UACC-257 melanoma -86.7% | M14 melanoma -99.1%
inactive: A549/ATCC NSCLC 19.6% | SF-295 CNS 17.3%

COS(=O)(=O)c1ccccc1
inactive: NCI-H226 lung 107% | NCI-H322M lung 106% | HOP-62 NSCLC 102% | NCI-H460 lung 112% | HOP-92 NSCLC 105% | NCI-H522 lung 111% | A549/ATCC NSCLC 105% | 786-0 renal 115% | COLO 205 colon 113% | DU-145 prostate 114% | K-562 leukemia 103% | MALME-3M melanoma 111% | MDA-MB-231 breast 123% | RXF 393 renal 109% | SF-268 CNS 95.9% | SF-295 CNS 109% | SF-539 CNS 101% | UACC-257 melanoma 101%

COc1cc(/C=C/[N+](=O)[O-])cc(Br)c1OC
inactive: NCI-H322M lung 99.5% | HOP-62 NSCLC 59.5% | HOP-92 NSCLC 72.6% | A549/ATCC NSCLC 57.2% | COLO 205 colon 17.5% | DU-145 prostate 66.5% | MALME-3M melanoma 98.1% | SF-268 CNS 32% | SF-295 CNS 78.3% | SF-539 CNS 28.5%
active: NCI-H23 lung -67.9% | NCI-H226 lung -18.3% | NCI-H522 lung -71.5% | 786-0 renal -56.7% | K-562 leukemia 4.74% | MDA-MB-231 breast 7.14% | RXF 393 renal -80.5% | UACC-257 melanoma -13.2% | M14 melanoma -72.1%

NNc1ccccc1
inactive: NCI-H23 lung 108% | NCI-H226 lung 96.3% | NCI-H322M lung 114% | HOP-62 NSCLC 85.4% | NCI-H460 lung 60.4% | A549/ATCC NSCLC 84.3% | 786-0 renal 79.7% | DU-145 prostate 98.4% | K-562 leukemia 19.5% | MALME-3M melanoma 118% | MDA-MB-231 breast 89.8% | RXF 393 renal 123% | SF-268 CNS 82.6% | SF-295 CNS 80.5% | SF-539 CNS 99.3% | UACC-257 melanoma 107% | M14 melanoma 46.6%

O=[N+]([O-])/C=C/c1ccc(Cl)cc1[N+](=O)[O-]
active: COLO 205 colon -20.9% | K-562 leukemia 9.32% | RXF 393 renal -94.7% | SF-539 CNS -35.3%
inactive: NCI-H226 lung 89.5% | NCI-H322M lung 96.6% | HOP-62 NSCLC 62.9% | NCI-H460 lung 58.4% | HOP-92 NSCLC 92.3% | NCI-H522 lung 42.9% | A549/ATCC NSCLC 85.4% | 786-0 renal 28.3% | DU-145 prostate 75.2% | MALME-3M melanoma 96.3% | MDA-MB-231 breast 58.2% | SF-268 CNS 59.1% | SF-295 CNS 91.6% | UACC-257 melanoma 89.3% | M14 melanoma 55.3%

COc1ccc(/C=C(\C)[N+](=O)[O-])cc1OC
inactive: NCI-H23 lung 64.7% | NCI-H226 lung 68.9% | NCI-H322M lung 64.9% | HOP-62 NSCLC 63% | A549/ATCC NSCLC 36.3% | DU-145 prostate 18.6% | MDA-MB-231 breast 77.9% | SF-268 CNS 12% | SF-295 CNS 69% | SF-539 CNS 62.8%
active: HOP-92 NSCLC -9.49% | NCI-H522 lung -69.4% | 786-0 renal -44.2% | K-562 leukemia -9.93% | MALME-3M melanoma -72.2% | UACC-257 melanoma -80.4% | M14 melanoma -41.9%

Cc1cc([N+](=O)[O-])c2ccccc2[n+]1[O-]
active: NCI-H226 lung -4.63% and -12.9% | NCI-H322M lung -15.3% and -45.7% | HOP-62 NSCLC -20.4% and -36.8% | NCI-H460 lung -26.5% and -38.4% | HOP-92 NSCLC -8.69% and -36.2% | NCI-H522 lung -38.1% and -83% | A549/ATCC NSCLC -23.4% and -36.1% | 786-0 renal -31.9% and -30.8% | COLO 205 colon -63.1% and -95.1% | DU-145 prostate -35.9% and -37% | K-562 leukemia 1.04% and -22.1% | MALME-3M melanoma -20.8% and -41% | MDA-MB-231 breast -17.4% and -36.7% | RXF 393 renal -51.4% and -66.4% | SF-268 CNS -12.7% and -10.4% | SF-295 CNS -21% and -59% | SF-539 CNS -49.2% and -61.6% | UACC-257 melanoma 8.15% and -28% | M14 melanoma -80.7% and -70.6%

CN(CCCl)c1ccc(/C=C/C2=[N+](C)c3ccccc3C2(C)C)cc1
inactive: NCI-H226 lung 46.6% | NCI-H322M lung 46.7% | HOP-62 NSCLC 41.1% | NCI-H460 lung 17.7% | HOP-92 NSCLC 31.1% | NCI-H522 lung 30.4% | A549/ATCC NSCLC 31.8% | 786-0 renal 57.6% | DU-145 prostate 28.9% | K-562 leukemia 26.9% | MALME-3M melanoma 23.5% | MDA-MB-231 breast 21.1% | RXF 393 renal 82.3% | SF-268 CNS 31.8% | SF-295 CNS 45.5% | SF-539 CNS 14.4% | UACC-257 melanoma 30.8% | M14 melanoma 37.4%
active: COLO 205 colon -7.09%

Oc1ccccc1-c1ccccc1
inactive: NCI-H226 lung 104% and 99.3% | NCI-H322M lung 91.5% and 109% | HOP-62 NSCLC 101% and 103% | NCI-H460 lung 104% | HOP-92 NSCLC 98.7% and 112% | NCI-H522 lung 95.2% | A549/ATCC NSCLC 100% and 95.8% | 786-0 renal 105% | COLO 205 colon 110% and 112% | DU-145 prostate 103% and 113% | K-562 leukemia 93.2% and 97.2% | MALME-3M melanoma 99.1% and 106% | MDA-MB-231 breast 95% | RXF 393 renal 99% and 106% | SF-268 CNS 98% and 104% | SF-295 CNS 105% and 112% | SF-539 CNS 103% | UACC-257 melanoma 97.6% and 97.1% | M14 melanoma 113%

O=S(=O)(F)c1ccc(Cl)cc1
inactive: NCI-H226 lung 109% | NCI-H322M lung 123% | HOP-62 NSCLC 106% | NCI-H460 lung 113% | HOP-92 NSCLC 86.8% | NCI-H522 lung 101% | A549/ATCC NSCLC 98.3% | 786-0 renal 107% | DU-145 prostate 130% | K-562 leukemia 112% | MALME-3M melanoma 123% | MDA-MB-231 breast 115% | RXF 393 renal 112% | SF-268 CNS 97.6% | SF-295 CNS 114% | SF-539 CNS 99.7% | UACC-257 melanoma 99.1% | M14 melanoma 104%

CC(C)(C)OOC(=O)/C=C\C(=O)OOC(C)(C)C
inactive: NCI-H226 lung 102% | HOP-62 NSCLC 97.7% | NCI-H460 lung 109% | HOP-92 NSCLC 88.3% | NCI-H522 lung 107% | A549/ATCC NSCLC 110% | 786-0 renal 108% | COLO 205 colon 110% | DU-145 prostate 112% | K-562 leukemia 104% | MALME-3M melanoma 141% | MDA-MB-231 breast 97.5% | RXF 393 renal 105% | SF-268 CNS 93.8% | SF-295 CNS 138% | SF-539 CNS 93.8% | UACC-257 melanoma 99.4%

CC/C(=C/c1ccc(OC)cc1)[N+](=O)[O-]
active: NCI-H226 lung -12.5% | NCI-H522 lung -47.7% | 786-0 renal -83.5% | COLO 205 colon -60.3% | K-562 leukemia 5.85% | MALME-3M melanoma -36.1% | MDA-MB-231 breast -18.5% | RXF 393 renal -79.7% | SF-539 CNS -19.6% | UACC-257 melanoma 4.44%
inactive: NCI-H322M lung 86% | HOP-62 NSCLC 78.1% | NCI-H460 lung 52.7% | A549/ATCC NSCLC 62.3% | DU-145 prostate 31.5% | SF-268 CNS 38% | SF-295 CNS 98.1% | M14 melanoma 19.9%

CCCCCCCC[N+]12CN3CN(CN(C3)C1)C2
inactive: NCI-H226 lung 98.2% | NCI-H322M lung 84.8% | HOP-62 NSCLC 102% | NCI-H460 lung 101% | HOP-92 NSCLC 85.9% | NCI-H522 lung 97.9% | A549/ATCC NSCLC 97.8% | 786-0 renal 89.5% | DU-145 prostate 101% | K-562 leukemia 124% | MALME-3M melanoma 98% | RXF 393 renal 105% | SF-268 CNS 95% | SF-295 CNS 95.6% | SF-539 CNS 92.7% | UACC-257 melanoma 98.9% | M14 melanoma 89.5%

COC(C(=O)C(O)C(C)O)C1Cc2cc3cc(OC4CC(OC(C)=O)C(OC5CC(O)C(OC)C(C)O5)C(C)O4)cc(O)c3c(O)c2C(=O)C1OC1CC(OC2CC(OC3CC(C)(O)C(OC(=O)C(C)C)C(C)O3)C(O)C(C)O2)C(O)C(C)O1 (stereo not given)
active: NCI-H226 lung -12.6% | NCI-H322M lung 7.22% | HOP-62 NSCLC -5.14% | NCI-H460 lung -10.2% | HOP-92 NSCLC -16.5% | NCI-H522 lung -60.9% | A549/ATCC NSCLC -39.3% | 786-0 renal 0.268% | DU-145 prostate -32.2% | K-562 leukemia -68.4% | MALME-3M melanoma -89.1% | MDA-MB-231 breast -26.3% | RXF 393 renal -24.6% | SF-268 CNS 2.42% | SF-295 CNS -14.4% | SF-539 CNS -78.2% | UACC-257 melanoma -19.1%
